According to PubChem BioAssay AID624202 (National Center for Advancing Translational Sciences (NCATS), 2012):
About 4,000 (1.1%) of roughly 380,000 compounds were called active. Another 3% or so got no clear call; they are omitted. The entries come from a sample that favours actives as a whole. Values without a mark were called inactive. Calls follow the shape of the dose curve; as a rule, active = well fitted activation curve with a large enough effect; inconclusive = small, poorly fitted or top-dose-only effect; inactive = no such curve, though single readings can be large or run the other way.

Assay: qHTS Assay to Identify Small Molecule Activators of BRCA1 Expression; also: nearly all actives have a fitted effect of over 80% in size
Conditions: MCF7-BRCA1-FFLuc reporter, luminescence, 48 h; series mostly up to 46.1 µM; activation: at the top concentration
Method in brief: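 Luminescence from a BRCA1-driven firefly luciferase in MCF7 cells was read after 48 h compound exposure at 37 C. Data normalized against DMSO and a 10microM genistein activation control, then curve-fitted across the titration.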
Potency is read from the fitted curve at half-maximal effect.

In order of rising “activation” value:
1. COc1ccc(Nc2ncc(C(=O)Nc3cc(C)ccc3OC)c3ccccc23)cc1  -69.1%
2. Cc1[nH]c2ccccc2c1C(c1ccccc1)c1cccs1 (centres undefined)  -62.9%
3. CN(C)C1=C2C=CC=CC2/C(=C2/C=Cc3ccccc32)C=C1 (centres undefined)  -38.7%
4. CC(=O)c1ccc(NC(=O)c2nc(-c3ccc(C)cc3)n3c2CCCCC3)cc1  -35.8%
5. C=COC(=O)N1CCN(/[N+]([O-])=N/Oc2ccc([N+](=O)[O-])cc2[N+](=O)[O-])CC1  -34.6%
6. CNC(=O)c1sc(Nc2ccc(OCc3ccccc3)cc2)nc1C  -32.3%
7. COc1ccc(N(CC(=O)NCCc2ccc(Cl)cc2)S(=O)(=O)c2c(C)nn(C)c2C)cc1  -29.5%
8. CCc1ccc(CNC(=O)c2cc3c(=O)n(CC)c4ccccc4c3s2)cc1  -26.6%
9. O=C(COc1ccccc1C(=O)Nc1ccccc1)Nc1cccc(F)c1  -25.4%
10. CCCCCCC1(C)NC(c2ccc3c(c2)OCO3)=CC(c2ccccc2O)N1 (centres undefined)  -23.1%
11. COc1ccc(-n2ccnc(NCCc3ccc(Cl)cc3)c2=O)cc1OC  -20.9%
12. CCC(CC)c1nnc(NC(=O)C2CCN(C(=O)c3ccco3)CC2)s1  -18.7%
13. Cc1ccc(S(=O)(=O)c2nc(NCCCn3ccnc3)sc2Cl)cc1  -18.5%
14. Cc1ccc(NC(=S)NC(NC(=O)Cc2cccc3ccccc23)C(Cl)(Cl)Cl)cc1 (centres undefined)  -17%
15. COc1cccc(C(=O)c2sc3nc(-c4ccccc4)cc(C(F)(F)F)c3c2N)c1  -16.2%
16. COc1cccc(NC(=O)CN(C)C(C)C(=O)Nc2ccc(C#N)cc2)c1 (centres undefined)  -16.1%
17. COc1ccc2c(c1)c(N1CCCC1=O)c(C(=O)Nc1ccccc1C(F)(F)F)n2C  -15.9%
18. CCCCOc1ccc(C(=O)NO)cc1  -15.2%
19. O=C(CC(c1cccs1)N1Cc2ccccc2C1=O)Nc1ccc(F)cc1F (centres undefined)  -10.8%
20. O=C(CN1CCCCCC1)Nc1ccc(Cl)cc1F  -8.5%
21. Cc1ccc(C)c(N2CCN(C(=O)CN3C(=O)COc4ccc(S(=O)(=O)N5CCCCCC5)cc43)CC2)c1  -8.26%
22. O=C(Cc1c[nH]c2ccccc12)N/N=C/c1cccc(F)c1  -8.13%
23. CCn1c(=O)c2cc(C(=O)NCCc3ccc(Cl)cc3)sc2c2ccccc21  -7.3%
24. COc1cc(-c2nnc(NC(=O)C3=COCCO3)o2)cc(OC)c1OC  -6.67%
25. CCOC(=O)c1sc(N)c(C#N)c1COC(=O)C1=COCCO1  -3.85%
26. COC(=O)C1=C(C(=O)OC)[C@@H]2N(Cc3ccccc3)c3ccccc3[C@@]23C[C@@H](C(=O)OC)N(S(=O)(=O)c2ccc(C(F)(F)F)cc2)C3=N1  -3.67%
27. CC1=C(C(=O)OCc2ccc(C)cc2)C(c2ccccc2Cl)CC(=O)N1 (centres undefined)  -3.29%
28. CCCN(CCC)S(=O)(=O)c1ccc(C(=O)Nc2sc3c(c2C(=O)OC)CCN(CC)C3)cc1  -3.04%
29. Cc1ccc2c(Cl)c(C(=O)NCCCn3ccnc3)sc2c1  -2.83%
30. O=C(CSc1nc2ccccc2o1)N1CCN(c2ccccc2)CC1  -2.33%
31. COCc1cc(C)n(CC(=O)NCC2CCCO2)c(=O)c1C#N (centres undefined)  -1.54%
32. COc1cc(OC)c(OC)cc1/C=C1\C=Cc2ccccc21  -1.54%
33. Cc1nonc1C1CCCN1C(=O)c1cc(COc2cccc(C(F)(F)F)c2)on1 (centres undefined)  -1.32%
34. O=C(NC1CCN(Cc2ccccc2)CC1)c1ccc(Cn2c(=O)c3ccccc3n(Cc3cccc(F)c3)c2=O)cc1  -0.126%
35. O=C1COc2ccc(-c3csc(-c4ccc(Cl)cc4)n3)cc2N1  -0.092%
36. Cc1cccc(OCCSc2nc3ccccc3n2CC(=O)N2CCCCC2)c1C  -0.0666%
37. CCC(=O)N1CCc2cc(CNC(=O)Nc3ccccc3Cl)ccc21  0%
38. CCCC(=O)N1CCN(c2nc3c(OC)ccc(C)c3s2)CC1  0%
39. CCCCCn1c(=O)[nH]c2cc(C(=O)Nc3ccc(F)cc3)ccc2c1=O  0%
40. O=C(/C=C/c1ccccc1)N1CCN(Cc2cc(=O)n3nc(-c4ccccc4F)sc3n2)CC1  0%
41. O=C(Cc1cccc2ccccc12)NNC(=O)Nc1ccc(Cl)cc1  0%
42. COc1ccc(-c2nc3ccccc3s2)cc1NC(=O)COc1ccccc1C  0%
43. COc1cc2nc(Cl)nc(NC3CC3)c2cc1OC  0%
44. N#CC(=C1SC=CS1)c1nc(-c2ccccc2)cs1  0.115%
45. CCCN(CCC)C(=O)Cn1c(=O)n(-c2ccc(Cl)cc2)c(=O)c2c3c(sc21)CCCCC3  0.395%
46. Fc1ccc(COc2cccc(-c3n[nH]c(=S)o3)c2)cc1  0.968%
47. COc1ccccc1C1C(C(=O)N2CCCCC2)=C(C)Nc2nc3ccccc3n21 (centres undefined)  1.14%
48. CCN(CC)S(=O)(=O)c1ccc(C(=O)N=c2sc3cccc(OC)c3n2C)cc1  1.52%
49. Cc1ccc(S(=O)(=O)N2CCN(c3nc(-n4cnc5ccccc54)nc4ccccc34)CC2)cc1  1.6%
50. O=C(COC(=O)Cc1ccc(Cl)cc1Cl)NCc1ccco1  1.86%
51. COc1cc(-c2noc(-c3ccc(N4CCCC4)c([N+](=O)[O-])c3)n2)cc(OC)c1OC  1.9%
52. CCCCCN1CC(O)=C(c2nc(-c3ccc(Cl)cc3)cs2)C1=N  3.59%
53. O=C(NCC12CC3CC(CC(C3)C1)C2)c1cc2nc(-c3ccccc3)cc(C(F)(F)F)n2n1  4.13%
54. CCOC(=O)c1oc2ccc(S(=O)(=O)n3nc(-c4ccccc4OC)cc3N)cc2c1C  4.41%
55. CCn1c(SCC(=O)Nc2sc(C)c(C)c2C#N)nnc1C1CC1  4.48%
56. O=C(CN1CCSCC1)N/N=C/c1ccc(F)cc1  5.61%
57. CCN(CC)C(=O)c1nc[nH]c1C(=O)N(C)Cc1ccccc1  5.79%
58. COc1ccc(-c2noc(CSc3nc(C)cc(=O)[nH]3)n2)cc1OC  6.36%
59. CC(C)c1ccc(NC(=O)CN(C)S(=O)(=O)c2ccc3c(c2)c(=O)n(C)c(=O)n3C)cc1  6.46%
60. COC(=O)/C=C/C(=O)NCc1ccco1  7.24%
61. CCOc1n[nH]c(-c2ccccc2)n1  7.24%
62. Cc1ccc(-c2nn3c(=O)cc(CN4CCN(S(=O)(=O)c5ccc(Cl)cc5)CC4)nc3s2)cc1  8.18%
63. COc1cc2[nH]c(C)c(CCN3CCN(c4ccccc4)CC3)c2cc1OC  8.7%
64. Cc1cccc(N2O[C@H]3C=CC2CCCC3)n1  8.96%
65. Cc1ccc2c(c1)N(CC(=O)NCC1CCCO1)C(=O)CO2 (centres undefined)  10.8%
66. COc1ccc(C(=O)NCc2nnc(SCC(=O)Nc3cccc(OC)c3)o2)cc1  10.8%
67. Cc1ccc(C(=O)Nc2ccc(OCc3cc(=O)n4c(C)csc4n3)cc2)cc1  11.9%
68. CC1=C(C(=O)OCc2ccc(C)cc2)C(c2c(Cl)cccc2Cl)CC(=O)N1 (centres undefined)  13%
69. CC(C)(C)C(=O)Nc1cccc(-c2ccc[nH]2)n1  14.2%
70. Cn1c(=O)c2c(nc(Oc3ccc(C#N)cc3)n2Cc2ccc(Cl)cc2Cl)n(C)c1=O  15%
71. COc1cc(Cl)c(C)cc1NC(=O)CN1CCCCCC1  15.9%
72. Cc1ccc(-c2nnc3ccc(SCC(N)=O)nn23)cc1  19.8%
73. O=C(C1CCCN(S(=O)(=O)c2cccc3nonc23)C1)N1CCN(c2ccccc2F)CC1 (centres undefined)  20%
74. CCn1cc(C(=O)NCCc2ccccc2)c(=O)c2cc(S(=O)(=O)N3CCCCCC3)ccc21  21.6%
75. CCCCCC(=O)Nc1ccc(-c2cn3cccnc3n2)cc1  26.8%
76. Cc1cccc(N2CCN(c3ccc(C(=O)O)cc3NC(=O)c3ccccc3F)CC2C)c1 (centres undefined)  27%
77. O=C(COC(=O)c1ccccc1OCCOc1ccccc1)Nc1cccc(Br)c1  27.6%
78. S=c1[nH]nc(Nc2ccccc2)s1  29.3%
79. O=C(CSc1nc2ccccc2o1)N/N=C/c1ccccc1C(=O)O  30.4%
80. Cc1ccc(OCc2cc(C(=O)N(C)CCn3ccnc3C)no2)cc1C  33.8%
81. Fc1cccc(Cl)c1COc1ccc(-c2nnco2)cc1  36.9%
82. CC1(C)C=Cc2c(ccc(C(=O)/C=C/c3ccccc3)c2O)O1  37.3%
83. OC(Cc1ccc2ccccc2n1)c1ccc(Cl)c(Cl)c1 (centres undefined)  91.1%

In the case of `Cc1ccc(-c2nc(C#N)c(NCCCn3ccnc3)o2)cc1`, the Potency is reported as 4.47 µM (active).
For `O=C(/C=C/c1ccc(Cl)cc1Cl)NCc1ccco1`, the Potency was 11.2 µM (active).
With `CC(C)(C)C(=O)c1cnc(Nc2ccccc2)s1` the Potency was 4.47 µM (active).
In the case of `COc1ccc(-c2noc(-c3cccc(OC)c3OC)n2)cc1OC`, the Potency is reported as 3.98 µM (active).
With `Cc1ccn(-c2cccc(-n3ccc(C)n3)n2)n1` the Potency was 12.6 µM (active).
In the case of `Cc1ccc(-n2c(C)cc(/C=C(\C#N)C(=O)NCC3CCCO3)c2C)cc1` (centres undefined), the Potency is reported as 2.51 µM (active).
In the case of `CC(C)(C)C(=O)Nc1ccc(-c2cn3cccnc3n2)cc1`, the Potency is reported as 2.82 µM (active).
With `N#CC(=C1CCCC1)c1nc(-c2ccc(Cl)cc2)cs1` the Potency was 6.31 µM (active).
For `O=C(Cc1ccc(F)cc1)N/N=C/c1ccc2c(c1)OCO2`, the Potency was 3.98 µM (active).
In the case of `CCN(CC)C(=O)c1sc2nc(-c3ccccc3)ccc2c1N`, the Potency is reported as 2.24 µM (active).
In the case of `CCC(CC)c1nnc(NC(=O)C2=COCCO2)s1`, the Potency is reported as 10 µM (active).
For `Cc1sc(NC(=O)C2=COCCO2)c(C#N)c1C`, the Potency was 12.6 µM (active).
With `CC1(C)C=Cc2c(ccc3c2OC[C@@H](c2ccc(O)cc2O)C3)O1` the Potency was 11.2 µM (active).
In the case of `O=C(Cc1cccc2ccccc12)Nc1ccc2oc(-c3ccccc3)nc2c1`, the Potency is reported as 11.2 µM (active).
With `CCC(=O)Nc1ccc(C(=O)Nc2cccc(OC)c2)cc1` the Potency was 12.6 µM (active).
With `Cc1ccc(/C=N/NC(=O)CSc2nc3ccccc3o2)cc1` the Potency was 11.2 µM (active).
For `CC(=O)Nc1ccc(NC(=O)CN2CCCC(C)C2)c(Cl)c1` (centres undefined), the Potency was 11.2 µM (active).
For `COc1ccc(Nc2ncc(C(=O)N3CCN(c4ccccc4OC)CC3)c3ccccc23)cc1`, the Potency was “inactive”.
With `COc1ccc(Nc2ncnc3sc(C)cc23)cc1` the Potency was 8.91 µM (active).
With `Fc1ccc(COc2ccc(-c3nnco3)cc2)cc1` the Potency was 11.2 µM (active).
In the case of `COCC1CCCCN1C(=O)c1cc(COc2ccc(C)c(C)c2)on1` (centres undefined), the Potency is reported as 11.2 µM (active).
